T1: UNK ZnF1-3 (human, UniProt Q9C0B0 31-174)
T1 sequence: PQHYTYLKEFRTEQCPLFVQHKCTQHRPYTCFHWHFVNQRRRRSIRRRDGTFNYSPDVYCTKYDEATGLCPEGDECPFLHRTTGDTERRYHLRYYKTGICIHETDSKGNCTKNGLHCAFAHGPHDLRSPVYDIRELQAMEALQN

B1: 19477749_19479453_500_CDS_ENSMUSG00000028228_ENSMUST00000029885|mouse|control|control (ssRNA)
RNA: GGGAGUUCUACAGUCCGACGAUCUCUGGCUUCCAUUUCAAACAAUACCACUCUGUUAUCCUUUAUUUCUUCUGCUGAAAUCGUAAUACUCCCUUUCCCUGCAGGUUUGCCAUUUUUGAGCACCAGUGGUCGAGUUAGCUUCUUCAACAGAGGAUUGAGCAUCA
B2: chr2:9572718:9572719:+_ENSG00000119203_ENST00000238112|hu_mus|FALSE|FALSE (ssRNA)
RNA: GGGAGUUCUACAGUCCGACGAUCGACGUGGCCGGCAUGGUAACACCAGAACUUGAUUCCUGCAACUUCCUUAACUUCAUGAAAAUUGAUGGUUUCGAUUUUGUCCAUGCUUUCUUCCAAGUCUGUCUCAGUGUACAGCAUGUCCAACAGAGGAUUGAGCAUCA
B3: chr17:61655871:61655872:+_ENSG00000136485_ENST00000310827|hu_hu|FALSE|FALSE (ssRNA)
RNA: GGGAGUUCUACAGUCCGACGAUCGGUGGGGUAUGGGUGGUCAAAGGUGUUUCUGCAAAUAAACUCUGAACUCUCCUCAUCUAAACCAACAAGCUGAACCUUGUUGUUGUACUCCUCCACGAAGCUGCCCAGCGCCAAGCGAAACAACAGAGGAUUGAGCAUCA
B4: chr5:37680062:37680063:+_ENSMUSG00000029121_ENSMUST00000031004|mus_hu|mus_mus_mus_hu_False|1_18 (ssRNA)
RNA: GGGAGUUCUACAGUCCGACGAUCUUUGGGUGUAGCUGGUACCUCGUACACAGGACCGUCAUACAUGCCCCUGGAAACCCCUUGCAAUCCAAAAACCUUAUUCCUGAUUUUGACGCGCUGGUAGAGAUGCUCCGGGAAUGGCUUCAACAGAGGAUUGAGCAUCA
B5: chr17:45747064:45747065:+_ENSG00000108424_ENST00000290158|hu_hu|hu_hu_hu_mus_True|38_98 (ssRNA)
RNA: GGGAGUUCUACAGUCCGACGAUCGCCCACAGUCCACGCAGCUGUAUCUCGAACAACUACACUGGGGUCUUUCAUUAGUUCUAUUAGGGUGGGCAUAGCCUGUAUAACUAAUGGUUUCAGUUGAUUAGGCUCUGGUCCUUCCAACAACAGAGGAUUGAGCAUCA
B6: chr1:244855233:244855234:+_ENSG00000121644_ENST00000302550|hu_mus|hu_hu_hu_mus_True|98_98 (ssRNA)
RNA: GGGAGUUCUACAGUCCGACGAUCCAUCAGAUGGUAGGCAUUGCCUUUAUACUCUUUCCCCAGUUCUUCUACAAUUUUCUCUAUAUCAUCUUCUAGAAAGUCCGUACUUCCUAGAACAACAGCUUCUUUAAAUUUAAAUGUUUCCAACAGAGGAUUGAGCAUCA
B7: chr3:10015032:10015033:+_ENSMUSG00000027533_ENSMUST00000029046|mus_mus|mus_mus_mus_hu_True|58_58 (ssRNA)
RNA: GGGAGUUCUACAGUCCGACGAUCGUUUUUACCAUCACAAGUGAUGAUACAAUCUGGCUUGGCCAUUGCGCCCAUUUUCCUAAGAGCUAUUCCCACUCCUAGCUCCUUCAUGUAUUCAUCAAAGCCUUUGCUGUCCACCAGGCGCAACAGAGGAUUGAGCAUCA
B8: chr14:102449733:102449734:+_ENSG00000197102_ENST00000360184|hu_mus|FALSE|FALSE (ssRNA)
RNA: GGGAGUUCUACAGUCCGACGAUCCAGCACCUGGAGCUUCUCGUACUCGUCGUCCCACGUCUGGAAGACUUCGAAGCAAGCCACCAUGACCUUUUCAAACUCUUCAUAGGCUACAUGCAUCAACUUCCGAGUGCCCAAGACCUUCAACAGAGGAUUGAGCAUCA
B9: chr7:107985766:107985767:+_ENSMUSG00000029461_ENSMUST00000049053|mus_hu|FALSE|FALSE (ssRNA)
RNA: GGGAGUUCUACAGUCCGACGAUCCCCUAGGUAAAUUUUUGUAAGCAAGGUGCCCACUAGGUAGGAAGGCUGCAUUUAAUGCUAAUUUACUGUAAGGUCUAGGGAAGUCCUUUCCGCUUCUCUGGGCCUCAGUUUCCUCAUCUGCAACAGAGGAUUGAGCAUCA
B10: chr14:49633609:49633610:-_ENSMUSG00000061244_ENSMUST00000162175|mus_mus|FALSE|FALSE (ssRNA)
RNA: GGGAGUUCUACAGUCCGACGAUCCAUUCAUUUUCUGACACCAACAUUUUCCAGGAUUAUAACAGUCAUGUAGGUUUAUAGAAUUUGAAAUUUAUAAAUUAAAGUAUAGAAUUCAACAUAACAGGGAAAAGAUAAAAAUACAGCCAACAGAGGAUUGAGCAUCA
B11: chr14:57341393:57341394:-_ENSMUSG00000021938_ENSMUST00000022507|mus_hu|FALSE|FALSE (ssRNA)
RNA: GGGAGUUCUACAGUCCGACGAUCCUGAAUAUUCAGAAGCUAUAUGAAAUGUAGCUGGAAAUUCCGAUUUCACAGAACAUCAGUGGUUUAUACAAAUUAAACUCCCAUACCCUCCCACCCCCACAUAUACUACUCUAUCUACCCCAACAGAGGAUUGAGCAUCA
B12: 48457567_48458910_1668_CDS_ENSG00000079387_ENST00000551330|human|control|control (ssRNA)
RNA: GGGAGUUCUACAGUCCGACGAUCGAGAACUUCAUCCUGAUUCCCAUUACGAAAUACAUUCUUUAUUUCUUUCUCCAUUUCCUCUGUAAUUUCAGGAAAUUCAUCUUCACUAUCAGUUAAUUUAUGACCUUUUUUUUGUGUUUCCAACAGAGGAUUGAGCAUCA
B13: chr14:62153831:62153832:-_ENSMUSG00000021930_ENSMUST00000100496|mus_mus|FALSE|FALSE (ssRNA)
RNA: GGGAGUUCUACAGUCCGACGAUCAUAUUUGUUUAAAUAAGAUUAAAUAAGUUGCCUAGAUCUUUUAAACCAAACCUCAGCAUGGUAUAAUGAAUACAUGGGUUCCUUGGACAACAAUUAGAAGCUCAGUGUUCAGCAUGUGUUCAACAGAGGAUUGAGCAUCA
B14: chr10:57235669:57235670:-_ENSMUSG00000019877_ENSMUST00000020027|mus_hu|FALSE|FALSE (ssRNA)
RNA: GGGAGUUCUACAGUCCGACGAUCAAAUUGUGGAAUACAAUGUCUACACACAGAAUAAGGUUGGGGAAUUAAGCUGAAUUGUUAUAUUCCAUUCACAUUAAUAAAUAUUUUUAAAGAAGAAAUUGUAGAUUUUAAAAGCUUCAUCAACAGAGGAUUGAGCAUCA
B15: chr17:64801638:64801639:+_ENSG00000154229_ENST00000413366|hu_mus|hu_hu_hu_mus_False|28_38 (ssRNA)
RNA: GGGAGUUCUACAGUCCGACGAUCUAUAUAUAUAUAUACAUAUGUACACAUAUAUAGUAAAACCCUAGUUAAACGUGUAAAGUAGCCAUUCAUUUUUGAAAUUUUAUCUACAUUUAAAAAUUAAUAUAUCUGAUAGAGUGCCAGCAACAGAGGAUUGAGCAUCA
B16: chr11:130013608:130013609:+_ENSG00000084234_ENST00000528499|hu_hu|motif|central (ssRNA)
RNA: GGGAGUUCUACAGUCCGACGAUCAGCAUGUGUCAGACAAUACAAUGGAAGUGGGGUUUCUGAUUAAUUUAAAAAAGAAAACGGCAUCAAAUAUCUGCAAUAGAUCAUUUUUUUCAUUUAAGGUUUAUAUAUCAUAUAUUGUUACAACAGAGGAUUGAGCAUCA
B17: chr4:140213729:140213730:-_ENSG00000109390_ENST00000265500|hu_mus|FALSE|FALSE (ssRNA)
RNA: GGGAGUUCUACAGUCCGACGAUCGAAGCUGACUGUAUUAUUUCCAAAGUUUAUUCCAAUCCAUUUCUUCUUUUAUACUCCAAAACAUCUUCAUUGUGUGUUUGGAUGAGCUACAAGAUAAUGGUUAAAAUUAGAAAUGUGAGCCAACAGAGGAUUGAGCAUCA
B18: chr16:35696996:35696997:-_ENSMUSG00000022848_ENSMUST00000023554|mus_mus|FALSE|FALSE (ssRNA)
RNA: GGGAGUUCUACAGUCCGACGAUCAAGACGGGUCCAGGAGCCAUGCAAUGAGUAUGUUUUUGUUUUUGUUUUUUUUAAAAAUCCAUUAUUUAUAGAAAGAAAUAGGUAUUGGCAAAAAUCUGUCCAAUCAAAUACAAUGACUUCCAACAGAGGAUUGAGCAUCA
B19: 98287512_98287632_2604_3pUTR_ENSG00000180543_ENST00000322128|human|control|control (ssRNA)
RNA: GGGAGUUCUACAGUCCGACGAUCUACCUCCCCAGCUGUAUGUAGAAAAAUGUGGUUUUUCAGUUGUUUUCUCUGUGGUACUAUUUAAACAAAAUAAAAAAGAAUAAGGAAAGAAGGAAGGGGAAGGCAGAAGAGGAGGAAAGGCAACAGAGGAUUGAGCAUCA
B20: chr6:30403744:30403745:+_ENSMUSG00000029775_ENSMUST00000068259|mus_mus|motif|central (ssRNA)
RNA: GGGAGUUCUACAGUCCGACGAUCAGGAGAAGGCUAAACACUGAUUAUCUAUGGAUUUCGAUUGUGUGUGCUUUCACCUUGCGGCAGUGGAUAACGAAAGAUCAGUCAUACUUUUAAUCUAGAAAUGUUAAUAUUUUCAUCAUACAACAGAGGAUUGAGCAUCA
B21: chr4:136876768:136876769:-_ENSMUSG00000006699_ENSMUST00000051477|mus_mus|FALSE|FALSE (ssRNA)
RNA: GGGAGUUCUACAGUCCGACGAUCAAACAACAAACGUUUGUGGGGAUUUUUGUUUUUUUUUUUAAACAAAGAAAACAAAAACUAGCACUCAUUGCUUUUCAGACAAUACAUAAUUAUUCAAAAUUAACUAUUACUGGAAGGGCACAACAGAGGAUUGAGCAUCA

The values below come from paper PMC12136788.

Whole data set: some 24,000 sequences, median “enrichment r” near 0.99, cut for the highest 2% near 3.7. The full list was thinned out, with the highest values kept by preference.

The target of this assay is T1, UNK ZnF1-3. In words: nsRBNS (natural sequence RNA bind-n-seq); RBNS binding buffer (assumed for nsRBNS): 25 mM Tris pH 7.5, 150 mM KCl, 3 mM MgCl2, 0.01% Triton X-100, 500 ug/ml BSA, 20 U/ml SUPERase-In, 4 C; UNK is unkempt and MSI1 is Musashi-1; names of the RNAs are library labels; protein concentration not given here; high values mean tight binding.
For B1, the binding signal stood at 0.645 enrichment R. B2 showed a binding signal of 0.798 enrichment R. Then B3, with 1.21 enrichment R; and B4, with 0.867 enrichment R; and B5, with 0.573 enrichment R.

As for B6, the binding signal stood at 1.59 enrichment R.

Molecule B7 displayed a binding signal of 0.594 enrichment R. For the molecule B8, the binding signal turned out to be 1.2 enrichment R.

Molecule B9 had a binding signal of 0.876 enrichment R. As for B10, the binding signal worked out at 5.9 enrichment R. Molecule B11 gave a binding signal of 4.65 enrichment R. B12 gave a binding signal of 0.373 enrichment R. B13: the binding signal was 0.982 enrichment R. Take B14: the binding signal amounted to 6.49 enrichment R. As for B15, the binding signal was found to be 2.54 enrichment R.

On to B16, for which the binding signal worked out at 5.2 enrichment R. On to B17, for which the binding signal amounted to 1.21 enrichment R. Then B18, with 2.16 enrichment R; and B19, with 3.05 enrichment R; and B20, with 0.934 enrichment R. In the case of B21, the binding signal was 0.695 enrichment R.
